This is a sample that favours compounds with a hit; in the whole collection about 9.4% have one here.
NPC1 prom act – activators of NPC1 promoter; Potency, µM (doses to about 9.22 µM), inactives show at the top dose activation, most hits filed as activators; Huh7 NPC1 promoter luciferase reporter, 24 h; AID 485313; 320,000 tested, 2.4% active; note: % of control where 0% means no effect; nearly all actives have a fitted effect of over 60% in size
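Stable NPC1-promoter luciferase Huh7 line; cpd (DMSO) 24 h, 37 °C, 5% CO2; Amplite luciferase reagent 10 min RT; luminescence readout. qHTS format.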
ELG1 repair inh – inhibitors of ELG1-dependent DNA repair in HEK293T cells; 330,000 tested, 2.3% active; HEK293T ELG1-luciferase reporter, luminescence, 16 h; DNA damage induced by 5-fluorouridine; AID 504467; Potency, µM (series often up to 46.1 µM), for inactives: top-dose activity change, negative = inhibition, most hits filed as inhibitors; note: % is set by controls: 0 for no effect and ±100 for the full control effect; nearly all actives have a fitted effect of over 55% in size
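Step one: seed 2,000 cells per well. Step two: pin-transfer compound or DMSO alongside 5-fluorouridine. Step three: incubate 16 hr, 37 °C, 5% CO2. Step four: add ONE-Glo, wait 30 min, read luminescence.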
ELG1 genotoxic – genotoxicity induction in ELG1-luciferase HEK293T cells. Potency, µM (top dose mostly 46 µM), inactives show at the highest dose activity change, positive = activation, usual class: activators. 330,000 tested, 1.3% active. HEK293T ELG1-luciferase reporter, luminescence, 16 h; note: % of control where 0% means no effect; nearly all actives have a fitted effect of over 60% in size
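DMSO vehicle served as control against compound-treated ELG1-luciferase HEK293T cells; exposure lasted 16 hr at 37 °C and 5% CO2, followed by ONE-Glo luminescence detection after 30 min.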
Rab9 promoter act – Rab9 promoter activation; Huh7 Rab9 promoter-luciferase reporter, luminescence, 24 h; Potency, µM (top dose mostly 9.22 µM), inactives show at the highest dose activation, negative = inhibition, actives largely listed as activators; 320,000 tested, 2.8% active; AID 485297; note: % of control where 0% means no effect; nearly all actives have a fitted effect of over 60% in size
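Using Huh7 cells stably transfected with Rab9 promoter–luciferase, compounds were incubated 24 h at 37 °C, 5% CO2; luciferase luminescence was read 10 min after reagent addition.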
SMN2 splice up – increases expression of the SMN2 splice variant | AID 1458 | Potency, µM (top dose mostly 46.1 µM), for the others: at the highest dose activity change, positive = activation, most hits filed as activators | HEK293 SMN2-luciferase splicing reporter, luminescence, 30-36 h | 210,000 tested, 2.8% active; note: % of control where 0% means no effect; nearly all actives have a fitted effect of over 55% in size
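HEK293 cells carry an SMN2 […]–luciferase reporter in which exon 7 inclusion puts luciferase in frame. Cells were plated 10-12 h before compound addition, then incubated 30-36 h at 37C. ONE-Glo luminescence was read; sodium butyrate at 4.5 mM final served as control.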
FLuc modulator – firefly luciferase modulation, counter-screen for miR-21 project; 360,000 tested, 6.9% active; P08659; AID 588342; purified FLuc, Km substrates, luminescence inhibition; Potency, µM (highest dose often 57.5 µM), for the others: at the top dose activity change, negative = inhibition, actives largely listed as inhibitors;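 note: plate controls were vehicle for no effect and reference inhibitor for full effect; nearly all actives have a fitted effect of over 55% in size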
Target sequence (P08659 whole entry, looked up): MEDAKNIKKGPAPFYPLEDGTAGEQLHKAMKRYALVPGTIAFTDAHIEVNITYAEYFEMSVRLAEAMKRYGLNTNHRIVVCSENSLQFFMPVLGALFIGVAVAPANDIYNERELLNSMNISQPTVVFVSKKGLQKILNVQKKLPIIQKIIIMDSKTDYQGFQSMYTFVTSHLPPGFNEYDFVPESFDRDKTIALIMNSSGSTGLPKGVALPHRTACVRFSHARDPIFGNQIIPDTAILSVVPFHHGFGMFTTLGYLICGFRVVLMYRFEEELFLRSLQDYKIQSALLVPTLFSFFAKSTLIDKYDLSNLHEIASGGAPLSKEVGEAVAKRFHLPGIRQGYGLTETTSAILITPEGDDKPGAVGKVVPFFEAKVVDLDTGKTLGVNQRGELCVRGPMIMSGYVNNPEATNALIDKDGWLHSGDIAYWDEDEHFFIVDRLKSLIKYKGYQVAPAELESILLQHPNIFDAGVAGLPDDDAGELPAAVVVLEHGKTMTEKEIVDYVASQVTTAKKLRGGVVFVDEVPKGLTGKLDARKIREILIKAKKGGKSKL
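Purified P. pyralis luciferase, 10 nM final, with Km-level 10 uM D-luciferin and 10 uM ATP in 50 mM Tris acetate pH 7.5, 10 mM Mg acetate, 0.01% Tween-20, 0.05% BSA; 6-point qHTS titration about 60 µM downward; luminescence read.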
Starred values were filed as active, the others as inactive; ? = inconclusive; . = no result given; [ ] = dose if it differs, or a comment. Calls come from the whole dose curve; as a rule, active = well fitted curve in the direction sought with a large enough effect; inconclusive = small, poorly fitted or top-dose-only effect, or another doubt; inactive = no such curve, though single readings can be large; an effect the other way counts as inactive or inconclusive. Potency is the fitted concentration of half-maximal effect.

SMILES	NPC1 prom act	ELG1 repair inh	ELG1 genotoxic	Rab9 promoter act	SMN2 splice up	FLuc modulator
Cc1nc2nc(-c3ccco3)[nH]n2c(=O)c1C	0%	11%	-5%	-4%	10%	-14%
COc1cc(/C=N/NC(=O)c2ccncc2)ccc1O	2%	?	2%	2%	.	-7%
COc1ccc(Cn2c(SCc3ccc(C(=O)NCCc4ccccc4)cc3)nc3cccnc32)cc1	.	.	.	.	-8%	-16%
O=C(c1c2c(nc3ccccc13)C(=O)N(C1CCCCC1)C2)N1CCN(c2ccc(F)cc2)CC1	.	.	.	.	.	-1%
CCOc1ccc(C(=O)NC(C(=O)NCC2CCCO2)C(C)C)cc1 (stereo not given)	17%	23µM*	-6%	0%	.	0%
COc1ccc(OCC(=O)Nc2ccc(C(=O)Nc3ccccc3C(=O)O)cc2)cc1	21%	?	4%	18%	.	?
CN(C)S(=O)(=O)c1cccc(NC(=S)N/N=C/C2CC=CCC2)c1 (stereo not given)	-1%	3%	0%	-3%	6%	?
Cc1cccc(OCCCCn2nnc3sc4c(c3c2=O)CCC(C)C4)c1 (stereo not given)	.	.	.	.	4%	1%
CCOc1cc(CNC(=O)CCCn2c(=O)c3cccn3c3cccnc32)cc(OCC)c1OCC	-3%	16µM*	-8%	-3%	-9%	1%
O=C(O)c1cccc(Cn2c(Cl)c(/C=N/Nc3ccccc3)sc2=O)c1	-1%	7%	25%	0%	-32%	27µM*
CCN(CCCNC(=O)CCc1nc(-c2ccc(OC)cc2)no1)c1cccc(C)c1	-4%	18µM*	-14%	-3%	-46%	6%
Cc1c([N+](=O)[O-])cc(S(=O)(=O)Nc2ccc(-c3ccc(N4CCCC4)nn3)cc2)cc1[N+](=O)[O-]	-2%	?	3%	9%	.	19µM*
O=C(O)c1ccccc1-c1nc2ccccc2[nH]1	18%	?	8%	?	13%	13µM*
COCCCNc1oc(/C=C/c2ccccc2)nc1C#N	3.5µM*	?	2.9µM*	1.1µM*	.	3.4µM*
O=C(CC1N=C2c3ccccc3N=C(SCc3ccccc3Cl)N2C1=O)NC1CCCCC1 (stereo not given)	.	.	.	.	.	-3%
COC(=O)c1ccccc1NC(=O)c1cc2nc(-c3ccc(OC)cc3)cc(C(F)(F)F)n2n1	.	.	.	.	5%	0%
O=C(O)CCC/C=C\C/C=C\C=C\[C@@H](O)C/C=C\CCCCCO	.	.	.	.	-5%	.
COc1ccc(CNC(=O)c2nc(SCc3ccccc3F)ncc2Cl)cc1	.	.	.	.	-52%	-3%
O=C(O)c1cccc(N2CCCC2=O)c1	0%	16%	3%	-1%	-2%	-18%
CC(=O)Nc1ccc(Nc2cc(C)nc3c(-c4ccccc4)cnn23)cc1	?	?	1.5µM*	?	-33%	5.4µM*
CC(C)c1ccc(NC(=O)C2CC2c2ccccc2)cc1 (stereo not given)	-4%	-1%	2%	2%	.	-24%
O=C(O)[C@@H]1[C@@H]2C[C@@H]3[C@@H](OC(=O)[C@@H]31)[C@H]2Br	.	.	.	.	-10%[9.22 µM]	.
C/C(=C\C(=O)c1ccccc1)NNC(=O)c1ccc(Cl)cc1	-2%	9%	2%	8%	.	-16%
Cc1noc(Cn2c(=O)c3cc4c(cc3n(CC(=O)Nc3cccc(Cl)c3)c2=O)OCO4)n1	.	.	.	.	.	-10%
Cc1cc(C)c2nc(NNC(=O)c3cc(=O)c4ccccc4o3)sc2c1	1%	0%	3%	15%	.	13µM*
SMILES	NPC1 prom act	ELG1 repair inh	ELG1 genotoxic	Rab9 promoter act	SMN2 splice up	FLuc modulator
COc1ccc(N/N=C(\C#N)C(=N)N2CCCCC2)cc1	2µM*	?	?	2.5µM*	.	4.8µM*
CCc1nonc1NC(=O)c1oc2ccc(C)cc2c1C	?	?	?	?	21%	?
O=C(Cc1ccccc1)N/N=C/c1ccc(OCC(=O)Nc2ccccc2)cc1	-1%	?	-2%	9%	-5%	0%
COc1cc(NC(=O)c2cc3cc4ccc(OC)c(Cl)c4nc3s2)cc(OC)c1	.	.	.	.	.	-3%
C=CCNC(=O)c1c(N)n(-c2cccc(S(N)(=O)=O)c2)c2nc3ccccc3nc12	0%	9.2µM*	-22%	-5%	-18%	1%
Cc1ccc2c(c1)COc1c3ccc(C(=O)N4CCCCC4)cc3nn1-2	3.2µM*	?	?	?	.	3.8µM*
CC(=O)c1cccc(NC(=O)CSc2ccc(-c3ccc4c(c3)OCO4)nn2)c1	27%	?	-3%	?	12%	?
O=C1c2cc(Br)ccc2O[C@@H](c2ccc3c(c2)OCO3)[C@@H]1O	.	.	.	.	18%	.
Cn1c(O)c(N=NC(=S)Nc2ccccc2F)c2cc(S(=O)(=O)N3CCOCC3)ccc21	-11%	1.8µM*	7%	0%	-59%	0%
CN(C)CCN(Cc1ccco1)C(=O)c1cc2c(s1)-c1ccccc1OC2	.	.	.	.	-5%	5%
Cc1ccc(-c2ccc(C(=O)Nc3cccc(F)c3)o2)c2ccccc12	7%	?	-1%	-6%	-1%	-6%
CCOC(=O)c1cc(NC(=O)c2cnccn2)cc(C(=O)OCC)c1	0%	2%	1%	-5%	3%	3%
CCOc1cc(-c2noc(-c3cccnc3)n2)ccc1OC	0%	11%	6%	3%	7%	-14%
Cc1cc(N2CCN(C(=O)c3ccco3)CC2)n2nc(-c3cccc(F)c3)cc2n1	0%	16µM*	-20%	4%	-12%	?
O=C(N/N=C/c1ccncc1)c1cc2ccccc2cc1O	0%	20%	?	12%	.	7.6µM*
Cc1cccc(Nc2nc(-c3ccc(F)cc3)cs2)n1	3.5µM*	?	?	3.5µM*	.	5.4µM*
CCCN1C(=O)C(Cc2nc3ccccc3c(=O)n2CC)c2ccccc21 (stereo not given)	.	.	.	.	3%	5%
COc1ccc(C(C)=O)cc1COc1ccc(Cl)cc1Cl	-1%	?	-4%	0%	.	15µM*
CN(C)c1ccc(/C=C/C(=O)c2cccnc2)cc1	-3%	-3%	0%	-1%	.	3µM*
COc1ccc(/C=C2\SC(=S)N(CC(=O)N(C)C3CCS(=O)(=O)C3)C2=O)cc1 (stereo not given)	13%	9%	4%	0%	.	19µM*
Cc1cc(C)cc(NC(=O)CSc2nnc(-c3ccccc3C)o2)c1	?	2%	13%	?	18%	.
O=C(O)c1ccccc1C(=O)Nc1ccccn1	-8%	8%	6%	5%	-5%	3%
Cc1cc(C(=O)COC(=O)c2ccc(O)cc2)c(C)n1CC1CCCO1 (stereo not given)	1.8µM*	?	?	4µM*	23%	4.8µM*
COC(=O)c1cccc(NC(=O)c2cc(OC)c(OC)c(OC)c2Br)c1	0%	12µM*	-4%	1%	?	-7%

Source: PubChem (National Center for Advancing Translational Sciences (NCATS))
